PubChem BioAssay (NCATS)
Results filed as inconclusive are left out. A number with no mark means an inactive call. The source made the active and inactive calls. Calls come from the whole dose curve; as a rule, active = well fitted curve in either direction with a large enough effect (not every such curve was filed as active); inconclusive = small, poorly fitted or top-dose-only effect, or another doubt; inactive = flat fitted curve, though single readings scatter.

experiment: NFAT Signaling Pathway (AID 444); conditions: Jurkat NFAT-bla M1, carbachol, beta-lactamase ratio, 5 h; at 7.69 µM (top of the series) unless noted;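 note: carbachol stimulus at about its EC50 of 1 µM final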
Procedure, shortened: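 Jurkat cells with NFAT-driven β-lactamase reporter and co-expressed M1 receptor, stimulated with carbachol (final 1 uM, ~EC50), compound titration, 5 h at 37 °C. CCF4 loaded 1 h at RT; 460/530 nm ratio gave %activity and AC50.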
% is set by controls: 0 for no effect and ±100 for the full control effect.

Structure (SMILES) | activity change, negative = inhibition
Cc1cccc(CNc2ncnc3ccc(-c4ccc(C(=O)N(C)C)cc4)cc23)c1 | -8.36%
C[C@@H]1CCCN(C[C@@H](O)CN2CCCc3ccccc32)C1 | -7.43%
CN(C)CCCN1c2ccc3ccccc3c2Sc2cccc(Cl)c21 | 1.06%
O=C1c2ccccc2C(O)(O)[C@@]1(O)[C@]1(O)C(=O)c2ccccc2C1(O)O | -0.902%
ClC(=Nc1cccc2ccccc12)N(c1ccccc1)c1ccccc1 | -2.09%
CC(=O)Nc1nc(NC(C)=O)c2[nH]c(CO)nc2n1 | 1.8%
OCCCNc1ncnc2[nH]ncc12 | 0.588%
COCCn1c(=O)c(CCc2ccccc2)nc2cnc(Oc3cccc(Cl)c3)nc21 | -14.7%
CC(CC(=O)O)(CC(=O)O)c1ccccc1 | 4.46%
CN(C)CCCn1c2c3ccccc3ccc2c2oc(=O)c3ccccc3c21 | -13.6%
COc1cccc2c1[C@H](CO)N1[C@H](C#N)[C@@H]3C[C@H](C(=O)O)[C@@H]([C@@H]1C2)N3C | -126% (active)
Oc1ccc2ccccc2c1CN(Cc1c(O)ccc2ccccc12)C1CCCCC1 | -9.52%
O=C(c1ccncc1)N1CCC2(CCCN(c3cccc(-c4ccccc4)c3)C2)CC1 | -6.09%
CN(C)c1ccc(N=Nc2cccc3ccoc23)cc1 | -18.9%
N#Cc1c(NC(=O)C(F)(F)F)sc2c3c(=O)c4ccccc4c(=O)c=3oc3ccccc3c12 | 13.7%
N[C@@](CCc1ccccc1)(C(=O)O)c1ccccc1 | 3.42%
CC(=O)O[C@H]1CC[C@@]2(C)C(=CC[C@@H]3[C@@H]4CC[C@H](c5cc(C(F)(F)F)n(C(C)=O)n5)[C@]4(C)CC[C@@H]32)C1 | 12.1%

experiment: Stat Signaling Pathway (AID 446); conditions: ME-180 (cervical carcinoma) SIE beta-lactamase reporter, IL-6 stimulated, 5 h; at 7.69 µM (top of the series) unless noted;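 note: ME-180 cervical cancer cells given 40 pM IL-6 alongside compound; SIE-controlled beta-lactamase reporter measured as 460/530 nm FRET emission ratio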
Procedure, shortened: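 Compound effects on IL-6-induced STAT reporter activity were measured in ME-180 cells. After overnight culture, cells were co-treated with 40 pM IL-6 for 5 hrs before beta-lactamase substrate loading at room temperature.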

Structure (SMILES) | activity, negative = inhibition [%]
O=[N+]([O-])c1ccc(S(=O)(=O)Cc2ccccc2)c2nonc12 | -2.97
CCN(CC)CCN1c2ccccc2Sc2ccc3ccccc3c21 | 4.26
Oc1c(C(O)(c2ccccc2)c2ccc3ccccc3c2O)ccc2ccccc12 | -10.4
Nc1nc(Sc2ccc([N+](=O)[O-])c3nonc23)c2[nH]cnc2n1 | -12.4
C[C@@H]1CCCN(C[C@@H](O)CN2CCCc3ccccc32)C1 | 11.4
CN(C)CCCN1c2ccccc2Sc2ccc3ccccc3c21 | 3.27
CN(C)CCCN1c2ccc3ccccc3c2Sc2cccc(Cl)c21 | 2.06
CC(=O)Nc1ccc(Cc2ccc3[nH]c(=O)cc(C)c3c2)cc1 | -9.78
C[N+](C)([O-])CCC=C1c2ccccc2CCc2ccccc21 | 10.1
O=C1C(Cl)=C(Sc2nnc3c4ccccc4c4ccccc4c3n2)C(=O)c2ccccc21 | -24.6
CC(CC(=O)O)(CC(=O)O)c1ccccc1 | 7.69
Cc1ccc(-c2nc(-c3nccc4ccccc34)oc2-c2ccccc2)cc1 | 24.1
Oc1ccc2ccccc2c1CN(Cc1c(O)ccc2ccccc12)C1CCCCC1 | -14.2
O=C(c1ccncc1)N1CCC2(CCCN(c3cccc(-c4ccccc4)c3)C2)CC1 | -7.37
CCC1=C(C[C@H]2NCCc3ccccc32)C[C@@H]2c3cc(OC)c(OC)cc3CCN2C1 | -23.5
C[C@H]1CC(C)(C)C[C@@](OCCN2CCCCC2)(c2ccccc2)C1 | 7.87
CN(C)c1ccc(N=Nc2cccc3ccoc23)cc1 | 4.35
N#Cc1c(NC(=O)C(F)(F)F)sc2c3c(=O)c4ccccc4c(=O)c=3oc3ccccc3c12 | 0.0272
COc1ccc(-c2csc3c2[N+]2=CCC=C2C3=O)cc1 | -14.9
CN(C)CCCN1c2ccc(O)cc2Sc2ccc(Cl)cc21 | 18.9
COc1ccc(Oc2ncc3nc(CCc4ccccc4)c(=O)n(C4CC4)c3n2)cc1 | -0.549
C=C(C)COc1ccc2c(c1)CCC1C2CC[C@]2(C)C(=O)/C(=N/O)CC12 (stereo partly specified) | 9.84
COc1ccc2nc3cc(Cl)ccc3c(Nc3ccc(O)c(CN4CCN(C)CC4)c3)c2c1 | 23
C[C@@]12CC[C@@H]3[C@@H](CC[C@H]4C[C@@H](O)CC[C@]43C)[C@H]1CC[C@@H]2c1cc(C(F)(F)F)n[nH]1 | 16.7
